# Measured values as given in PubChem BioAssay AID720690 (Broad Institute, 2013).
# Measured potencies and affinities stand elsewhere. Calls of active or inactive are those of the source.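 Rule for the calls: active = every repeat run showing a signal drop whose fitted half-maximal concentration is at most twice the top tested concentration; inconclusive = repeat runs disagree, or flat partial drop, or poor fit; inactive = the rest.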
# Experiment: general mammalian cell viability loss – activator set, cherry-pick, cytotoxicity control for miR-122 modulator project, dose response (AID 720690)
# Settings: HEK293T viability, CellTiter-Glo luminescence, 48 h; series mostly up to 26 µM
row,Structure (SMILES),outcome
1,COc1cccc(CNC(=O)C[C@@H]2CC[C@H]3[C@H](COc4ccc(NS(=O)(=O)c5ccccc5F)cc4C(=O)N3C)O2)c1,inactive
2,OC[C@H]1[C@@H](c2ccccc2)[C@@H](CNCC2CCC2)N1CC1CC1,inactive
3,C[C@H]1CN([C@@H](C)CO)C(=O)c2cc(C#Cc3cccnc3)cnc2O[C@H]1CN(C)S(=O)(=O)c1ccccc1F,inactive
4,CNc1nc(NCC2CCCCC2)c2sccc2n1,inactive
5,CC(=O)Nc1ccc(-c2cc(-c3ccc(NC(C)=O)cc3)nc(-c3ccc(NC(C)=O)cc3)n2)cc1,inactive
6,C/C=C/c1ccc([C@@H]2[C@H](CO)N[C@H]2CN(CC)C(=O)CN2CCOCC2)cc1,inactive
7,C/C=C/c1ccc2c(c1)O[C@H](CN(C)C(=O)Cc1cccnc1)[C@H](C)CN([C@H](C)CO)S2(=O)=O,inactive
8,COc1ccc(-c2cn3c(C)c(C(=O)Nc4cccc(NC(C)=O)c4)sc3n2)cc1,inactive
9,CNC(=O)C[C@@H]1CC[C@@H]2[C@@H](COc3ccc(NC(=O)c4ccccc4F)cc3C(=O)N2C)O1,inactive
10,COC(=O)C[C@H]1CC[C@H]2[C@H](COc3ccc(NC(=O)c4cccc(F)c4)cc3C(=O)N2C)O1,inactive
11,Cc1oc(-c2ccc(Cl)cc2)nc1CN1CCCC(C(=O)NCc2ccco2)C1 (stereo not given),inactive
12,CCCCN1C=C(C(=O)OC)C(c2ccccc2C(F)(F)F)C(C(=O)OC)=C1,inactive
13,COc1ccc(S(=O)(=O)N(C)C[C@@H]2Oc3cc(-c4cccc(F)c4)ccc3S(=O)(=O)N([C@@H](C)CO)C[C@H]2C)cc1,inactive
14,COc1ccc(-c2c(C(C)=O)c(C)nc3sc4c(c23)NC(c2ccccc2)NC4=O)cc1 (stereo not given),inactive
15,CN(C(=O)c1ccccc1Cl)C1CCCCC1,inactive
16,CCCCCn1c(=O)[nH]c2cc(C(=O)NCCN3C(C)CCCC3C)ccc2c1=O (stereo not given),inactive
17,CN(C[C@H]1N[C@@H](CO)[C@H]1c1ccc(-c2ccccc2)cc1)C(=O)C1CCC1,inactive
18,CCCC(=O)Nc1ccc2c(c1)C(=O)N(C)[C@@H]1CC[C@H](CC(=O)NCc3cccc(F)c3)O[C@H]1CO2,inactive
19,COc1ccc(C#Cc2ccc3c(c2)O[C@H](CN(C)C(=O)CN2CCOCC2)[C@H](C)CN([C@H](C)CO)S3(=O)=O)cc1,inactive
20,COCC(=O)N1[C@H](CO)[C@@H](c2ccccc2)[C@H]1CN(C)C(=O)c1ccncc1,inactive

row,Structure (SMILES),outcome
1,COc1cccc(NC(=O)C[C@@H]2CC[C@@H]3[C@@H](COc4ccc(NS(=O)(=O)c5cccc(F)c5)cc4C(=O)N3C)O2)c1,inactive
2,CNC(=O)C[C@@H]1CC[C@@H]2[C@@H](COc3ccc(NC(=O)c4ccccc4OC)cc3C(=O)N2C)O1,inactive
3,CCOC(=O)C1CN(S(=O)(=O)c2ccccc2)CCN1S(=O)(=O)c1ccccc1 (stereo not given),inactive
4,COCC(=O)NC[C@@H]1[C@H](c2ccc(C3=CCCC3)cc2)[C@H](CO)N1C(=O)C1CC1,inactive
5,C[C@@H]1CN([C@H](C)CO)S(=O)(=O)c2ccc(-c3ccccc3)cc2O[C@@H]1CN(C)C(=O)c1ccc2c(c1)OCO2,inactive
6,C[C@@H]1CN([C@@H](C)CO)C(=O)c2cc(NC(=O)Nc3cccc4ccccc34)ccc2O[C@@H](C)CCCCO[C@H]1CN(C)CC1CCCCC1,inactive
7,COc1cccc(C(=O)Nc2ccc3c(c2)C(=O)N(C)[C@@H]2CC[C@@H](CC(=O)N[C@H](C)c4ccccc4)O[C@@H]2CO3)c1,inactive
8,N#Cc1c(N)nc2c(c1-c1cccs1)CCCC2,inactive
9,Cc1ccc(-n2c(Cc3ccccc3)n[nH]c2=S)cc1,inactive
10,COCC(=O)Nc1ccc2c(c1)C(=O)N(C)[C@@H]1CC[C@H](CC(=O)NC3CCCC3)O[C@H]1CO2,inactive
11,CN(C)CCCNC(=O)C[C@@H]1CC[C@@H]2[C@@H](COc3ccc(NC(=O)NC4CCCC4)cc3C(=O)N2C)O1,inactive
12,CCCC#Cc1ccc2c(c1)O[C@H](CN(C)C(=O)c1ccncc1)[C@H](C)CN([C@@H](C)CO)S2(=O)=O,inactive
13,C[C@H]1CN([C@@H](C)CO)C(=O)c2cc(C#CC3CCCC3)cnc2O[C@H]1CN(C)C(=O)Cc1ccccn1,inactive
14,CNc1nc(NCCOc2ccccc2)c2sccc2n1,inactive
15,COCCN(C[C@H]1[C@H](c2ccccc2)[C@@H](CO)N1C(=O)C1CCC1)C(C)=O,inactive
16,CO[C@@H]1CN(C)C(=O)c2ccc(NS(=O)(=O)c3cccc(F)c3)cc2OC[C@@H](C)NC[C@H]1C,inactive
17,C[C@H]1CN([C@@H](C)CO)S(=O)(=O)c2ccc(C3=CCCC3)cc2O[C@H]1CN(C)Cc1cccnc1,inactive
18,COCCNC(=O)C[C@H]1CC[C@@H]2[C@H](COc3ccc(NC(=O)C4CCOCC4)cc3C(=O)N2C)O1,inactive
19,CC(=O)Oc1ccc2c(c1)C(=O)c1ccccc1CO2,inactive
20,CC(=O)N1[C@@H](CO)[C@@H](c2ccccc2)[C@@H]1CNC(=O)CN1CCOCC1,inactive
